The list is not random: actives were taken first. Their share in the collection is about 1.3%.
VHR inh abs – DUSP3 (human) phosphatase inhibition; recombinant VHR phosphatase, pNPP absorbance; AID 1654; inhibition, % at 13.3 µM; P51452; actives 0.52% (n = 290,000); in the data active = inhibition above about 50%
SARS 3CLpro inh – SARS-CoV 3CLpro protease inhibition; P0C6X7; recombinant SARS-CoV 3CLpro, quenched FRET peptide cleavage; inhibition, % at 6 µM; actives 0.14% (n = 290,000); in the data active = inhibition above about 12%
TcdB inh – inhibitors of Clostridioides difficile toxin B glycohydrolase; TcdB glycohydrolase enzymatic assay, plate reader; inhibition, % at 9.99 µM; actives 0.24% (n = 350,000); AID 652162; in the data active = inhibition above about 10%
SSB-PriA inh – K. pneumoniae PriA-SSBct interaction inhibition. AlphaScreen SSBct-PriA binding, biotinylated peptide. inhibition, % at 33 µM. actives 0.6% (n = 430,000). AID 1272365; in the data active = inhibition mostly above about 37%, no sharp cut-off; inactive = mostly below about 20%;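 also: plate controls were negative control peptide for no effect and reference peptide for full effect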
Vc quorum ag – quorum light induction in luxS cqsA deficient V. cholerae; AID 588436; actives 0.16% (n = 350,000); activation, % at 18.7 µM; V. cholerae BH1578 lux reporter, luminescence, 6 h; in the data active = activation mostly above about 9.7%, no sharp cut-off
CCHF vOTU inh-1 – CCHFV vOTU protease inhibition; Pep-AMC fluorescence; inhibition, % at 11.5 µM; actives 0.55% (n = 370,000); also: 0% = vehicle wells with enzyme and 100% = no enzyme wells
CCHF vOTU inh-2 – CCHFV vOTU protease inhibition, confirmation | inhibition, % at 11.5 µM | actives 17% (n = 1,900) | AID 686976 | shares compounds with CCHF vOTU inh-1 | Recombinant CCHFV vOTU, Pep-AMC fluorescence
Starred values were filed as active, the others as inactive; i = inactive; · = not tested or not shown. Rule as the data show it, unless noted: active = inhibition above about 30%; inactive = the rest.

SMILES	VHR inh abs	SARS 3CLpro inh	TcdB inh	SSB-PriA inh	Vc quorum ag	CCHF vOTU inh-1	CCHF vOTU inh-2
O=C1C(Cl)=C(NC(=O)c2ccccc2)C(=O)C(Cl)=C1NC(=O)c1ccccc1	30	-4	-1	1	i	97*	-8
CCSc1nnc(NC(=O)CSc2nnnn2-c2ccc(C)cc2C)s1	·	·	·	2	·	·	·
Cc1cccc(C)c1NC(=O)C(c1ccc(-c2ccccc2)cc1)n1c(=O)c(-c2ccco2)nc2ccccc21 (stereo unspecified)	·	·	-2	·	·	33*	-2
CCCn1nnc(NC(=O)COc2ccc(Cl)cc2)n1	-3	-2	·	-19	0	9	·
N#Cc1ccc(C(=O)NCC2CCN(Cc3ccccc3)CC2)cc1	·	·	·	3	·	·	·
O=C(Cc1ccc(F)cc1)N1CCN(C[C@H](O)C2CC2)CC1	·	·	·	-8	·	·	·
CCCCCCNC(=O)OC12CN(C(=O)OC(C)C)N(C(=O)OC(C)C)CC1(O)CN(S(=O)(=O)c1ccc(C)cc1)C2 (stereo unspecified)	·	·	2	·	-1	37*	11
Cc1ccc(C)c2[nH]c(=O)c(CCNC(=S)NCCn3ccc4ccccc43)cc12	·	·	·	-3	·	·	·
O=C(Nc1nccs1)C(F)(F)C(F)(F)C(F)(F)C(=O)Nc1nccs1	4	1	0	-2	0	113*	0
CC(CC(=O)c1ccccc1)=NCCCN=C(C)CC(=O)c1ccccc1	·	·	-6	·	i	35*	2
CC1CCC/C(=N\NC(=O)Nc2ccccc2)C1 (stereo unspecified)	0	4	-7	·	0	34*	-20
O=C(c1cccc(Br)c1)N(C(=O)N1CCCCC1)c1ccccc1	·	·	·	-1	·	·	·
CCc1cccc2sc(NC(=O)Cc3cccs3)nc12	·	·	·	14	·	·	·
CC1CCCC(NC(=O)COC(=O)COc2cccc(F)c2)C1C (stereo unspecified)	·	·	2	-10	-3	41*	-16
CCCc1nc2c(=O)n(C)c(=O)nc-2n(C)n1	·	-2	-1	-9	0	113*	94*
CC1=C(C(=O)N2CCOCC2)CC(CC(=O)NCCN2CCOCC2)C(=O)N1Cc1ccccc1 (stereo unspecified)	·	·	0	·	0	30*	-25
Cn1ncnc2c(=O)n(C)c(=O)nc1-2	·	·	·	-6	0	·	·
Cc1ccc(S(=O)(=O)N(Cc2cc3cc4c(cc3[nH]c2=O)OCCO4)CC2CCCO2)cc1 (stereo unspecified)	38	-3	·	3	-4	38*	-27
Nc1scc2c(C(=O)N/N=C/c3ccc(Cl)cc3)nn(-c3ccccc3)c(=O)c12	6	-1	·	·	i	36*	64*
CC1=NN(c2ccc(C(=O)O)c(N)c2)C(=O)C1	-11	-2	-7	-2	i	83*	-13
CCCCn1c(N)c(N(CC(C)C)C(=O)CSCC(=O)Nc2cccc(C)c2)c(=O)[nH]c1=O	·	·	0	7	-1	34*	-21
Cc1ccc(Cc2nnc(NC(=O)[C@@H]3COc4ccccc4O3)o2)cc1	·	·	·	-6	·	·	·
CCS(=O)(=O)c1ccc2c(c1)N(Cc1nc(-c3ccc(OC(F)(F)F)cc3)no1)C(=O)CO2	·	·	·	-19	·	·	·
Cc1ccc(Nc2ccc3nonc3c2[N+](=O)[O-])cc1	-1	3	0	-15	0	15	·
COCCn1c(SCc2cc(C)ccc2C)nc2cc(C(=O)NC3CCCC3)ccc2c1=O	·	·	·	-9	·	·	·
SMILES	VHR inh abs	SARS 3CLpro inh	TcdB inh	SSB-PriA inh	Vc quorum ag	CCHF vOTU inh-1	CCHF vOTU inh-2
CCOC(=O)c1ccc(NC(=O)c2nc[nH]c2C(=O)N[C@@H](CC(C)C)C(=O)OC(C)(C)C)cc1	-1	·	-9	-4	0	-3	·
CC(C)C[C@H](NC(=O)c1[nH]cnc1C(=O)N[C@@H](C)C(=O)OC(C)(C)C)C(=O)OC(C)(C)C	0	·	-1	-26	0	30*	32*
COc1ccccc1CCNC(=O)c1ccc(Cn2c(C)nc3ccccc32)o1	·	·	·	9	·	·	·
CN(C)C(=O)c1c2c(nc3ccccc13)-c1ccccc1CC2	32	-3	·	-23	-3	33*	-21
Cc1no[n+]([O-])c1COc1cccc(/C=N/Nc2nncn2N)c1	-7	0	0	i	-1	109*	-14
CN(C)c1ccc(NC2=C(Cl)C(=O)c3ccccc3C2=O)cc1	-8	1	-1	64*	i	56*	14
CS(=O)(=O)c1nc(S(=O)(=O)c2ccc(Cl)cc2)c(N2CCC(C(N)=O)CC2)s1	-5	7	-1	-5	-1	10	·
CCc1ccc(OCc2ccc(C(=O)NCc3ccccn3)o2)cc1	-4	0	·	-7	·	2	·
Cc1cc(F)cc(-c2cc(C(=O)NCc3cccc(Cl)c3)[nH]n2)c1	·	·	-2	·	0	34*	-14
Cc1cc(F)ccc1S(=O)(=O)N1C2C=CCC1CC2 (stereo unspecified)	·	·	·	-6	·	·	·
COc1cc(/C=N/n2c(C3CCCCC3)n[nH]c2=S)ccc1O	58*	2	1	·	i	31*	-16
C=CCn1c(O)c(C(CC)=Nc2ccc(N(C)C)cc2)c(=O)[nH]c1=O	1	2	-5	0	i	38*	-21
CC(=O)[C@H]1[C@@H]2C(=O)N(c3cccc(Cl)c3)C(=O)[C@@H]2[C@H]2c3ccccc3C=CN21	-4	-12	·	2	-3	94*	82*
O=C(N1CCCCC1)n1ccnc1	·	·	·	-12	·	·	·
O=C1/C(=C/c2ccccc2F)Oc2c1ccc1c2CN(Cc2ccco2)CO1	·	·	·	-15	·	·	·
COC(=O)c1ccc(S(=O)(=O)NC[C@](C)(OC)c2ccccc2F)cc1	·	·	·	-3	·	·	·
CCc1cnc2c(c1NCCc1c[nH]c3ccccc13)c(=O)n(C)c(=O)n2C	·	·	·	1	·	·	·
O=C(NCCSC1CCOCC1)NC1CCCCC1	·	·	·	-5	·	·	·
Cc1cc(OC2CCN(C(=O)c3ccc(F)cc3Cl)CC2)cc(=O)n1C	·	·	·	0	·	·	·
O=C(Nc1nnc(-c2ccco2)o1)C1CCCCN1S(=O)(=O)c1ccc(Cl)s1 (stereo unspecified)	·	·	·	14	·	·	·
CC1=NN(c2ccc(F)cc2)C(=O)C1C(c1cccc(O)c1)c1c(C)[nH]n(-c2ccc(F)cc2)c1=O (stereo unspecified)	17	4	·	4	0	66*	-16
CNCc1ccccc1Sc1cc(O)ccc1O	-8	0	·	36	0	30*	4
CC(O)(CNC(=O)c1ccoc1)c1cc2ccccc2s1 (stereo unspecified)	·	·	·	6	·	·	·
O=C(CSc1cccc2cccnc12)N/N=C/c1ccc(Cl)cc1	·	·	·	i	·	·	·
Cc1cccc(NC(=S)NNc2nc(N3CCOCC3)nc(N3CCOCC3)n2)c1C	·	·	·	-3	·	·	·
CCC(=O)Nc1ccc(S(=O)(=O)Nc2ccc3c(c2)C(=O)NCCO3)c(C)c1	·	·	·	13	·	·	·
